Source: PubChem
AF4-AF9 inh = inhibitors of human MLL-AF4/AF9 interaction | AlphaScreen, biotin-AF4 peptide binding to FLAG-AF9 | P42568 | inhibition, % at 10 µM | 350,000 compounds, 0.47% hits;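 active = every replicate reaching a set inhibition limit, whatever the replicate mean, cut at about 25% in these data; inconclusive = mean inhibition reaches that limit but some replicates miss it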;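 also: 0% = plate neutral control median and 100% = total signal loss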
Target sequence (P42568 whole entry, looked up): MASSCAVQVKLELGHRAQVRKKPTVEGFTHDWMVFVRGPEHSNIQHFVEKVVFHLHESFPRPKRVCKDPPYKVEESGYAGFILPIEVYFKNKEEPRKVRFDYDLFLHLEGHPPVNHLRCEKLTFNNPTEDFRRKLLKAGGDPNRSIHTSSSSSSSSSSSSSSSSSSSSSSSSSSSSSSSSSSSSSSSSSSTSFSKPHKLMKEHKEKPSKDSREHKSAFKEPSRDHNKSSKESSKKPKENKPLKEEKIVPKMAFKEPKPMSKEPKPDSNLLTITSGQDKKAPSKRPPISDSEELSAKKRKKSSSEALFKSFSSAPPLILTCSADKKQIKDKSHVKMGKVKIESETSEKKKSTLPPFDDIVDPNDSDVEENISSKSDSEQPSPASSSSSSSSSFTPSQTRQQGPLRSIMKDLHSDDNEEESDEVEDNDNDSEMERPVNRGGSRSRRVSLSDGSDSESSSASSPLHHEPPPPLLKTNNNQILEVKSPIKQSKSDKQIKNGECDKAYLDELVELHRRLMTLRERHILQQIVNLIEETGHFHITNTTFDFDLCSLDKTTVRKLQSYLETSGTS
ERAP1 inh = blocks human ERAP1 aminopeptidase activity. Q9NZ08. recombinant ERAP1, Leu-AMC fluorescence, 60 min. inhibition, % at 10.7 µM. 340,000 compounds, 0.15% hits;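 active = mean replicate inhibition of at least 30%, or all replicates individually reaching that 30% level; inactive = mean below 30% and not every replicate reaching it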;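 also: 0% = neutral control wells and 100% = L-leucinethiol positive control wells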
RAD54 inh = blocks human RAD54 Holliday junction branch migration. 360,000 compounds, 0.14% hits. Q92698. FAM/BHQ fluorescence. inhibition, % at 10.4 µM;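 active = mean normalized replicate activity at least 40 and at least half of replicates scoring 40 or more; inconclusive = only one of the two criteria met; inactive = mean below 40 and under half of replicates reaching 40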;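 also: 0% = median of neutral control wells and 100% = median of positive control wells; inhibitors cause a drop in the FAM fluorescence signal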
GSIS activator = GLuc luminescence reporter in INS-1E cells, primary screen for activators of glucose-dependent secretion of insulin. INS-1E GLuc reporter insulin secretion, 2-3 h. activation, % at 16.6 µM. 370,000 compounds, 0.61% hits. AID 743287;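 active = lowest replicate activation of at least 40%, so every replicate reaches that level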;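 also: 0% = median of neutral control wells and 100% = median of IBMX positive control wells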
RAD52 inh = inhibitors of human RAD52 DNA annealing | recombinant RAD52 DNA annealing, FRET fluorescence | inhibition, % at 18.7 µM | 360,000 compounds, 0.46% hits;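 active = every replicate showing at least 50% inhibition; inconclusive = mean inhibition at least 50% but not in every replicate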
PGC1a acetyl inh = PGC1a acetylation modulation, inhibitor mode; U2OS PGC1a acetylation, AlphaScreen anti-acetyl-lysine; with virally co-expressed GCN5 acetyltransferase; inhibition, % at 15.6 µM; 350,000 compounds, 0.17% hits; AID 651687;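 active = every replicate shows inhibition of at least 40%; inconclusive = mean inhibition at least 40% but some replicate below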;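 also: 0% = neutral control wells and 100% = positive control wells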
DNA binder FP = DNA binding artifact in RAD52 counter-screen; AC50, µM; Salmon sperm DNA/acridine orange FP displacement; shares compounds with RAD52 inh; AID 652128; 1,000 compounds, 8% hits;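 active = fitted half-maximal concentration for signal loss at or below twice the highest dose tested, in every separate run, actives reach about 64 µM in these data; inconclusive = runs disagree, or flat partial signal loss, or poor fit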
Active calls of the source: *; i = inactive; ? = inconclusive; . = no result shown. Compounds with a hit are over-represented: about 1.4% of the library has one in this group of screens.

SMILES	AF4-AF9 inh	ERAP1 inh	RAD54 inh	GSIS activator	RAD52 inh	PGC1a acetyl inh	DNA binder FP
CCc1ccc(OCCNc2cc(N3CCNC(C)C3)ccc2[N+](=O)[O-])cc1 (stereo not drawn)	37*	1	4	-38	11	.	i
CCN(CCN(C)C)C(=O)c1ccc2c(c1NCCO)C(=O)c1ccccc1C2=O	17	-1	.	-4	58*	1	58µM*
CCCNC(=O)Nc1ccc2c(c1)C(=O)N(C)C[C@H](OC)[C@H](C)CN(C(C)=O)[C@@H](C)CO2	2	-5	4	-1	4	-2	.
COc1ccc2c3c([nH]c2c1)[C@@H](CO)N(C(=O)CN(C)C)CC31CN(CC2CCCC2)C1	19	8	.	21	36	.	.
CO[C@@H]1CN(C)C(=O)c2ccc(NS(=O)(=O)c3ccc(C)cc3)cc2OC[C@@H](C)N(C(=O)NC(C)C)C[C@H]1C	.	.	.	-8	.	-36	.
CN[C@H]1C[C@H]2c3[nH]c4ccc(-c5cccc(C)c5)cc4c3CCN2C[C@H]1[C@H](C)O	40*	1	3	0	58*	-3	i
Cc1ccc(F)cc1-c1cc2nc(NCCCN(C)C)n(C)c(=O)c2s1	2	-1	33	-12	56*	-3	i
CC(=O)c1ccc(-c2cnc3c(NC=O)cc(-c4ccc(N5CCN(C)CC5)cc4)cn23)cc1	12	1	35	.	67*	-4	i
O=C(CNC1CCCC1)Nc1ccc(N2CCCCCC2)cc1	44*	0	.	-20	78*	-10	i
COc1ccc(N2CCc3c(C)nc4c(OC)cccc4c32)cc1	1	20	.	-4	52*	.	i
COc1ccc(-c2ccc([C@H]3[C@@H](CO)N4C(=O)CNC[C@@H]34)cc2)cc1	-6	-1	.	-9	-27	-3	.
OC[C@@H]1CN(Cc2ccc3c(c2)OCO3)C[C@H](n2cnc3c(N4CCCC4)ncnc32)O1	-3	-1	4	-2	86*	-1	i
CNC[C@@H]1OCCCC[C@H](C)Oc2ccc(N(C)C)cc2C(=O)N([C@@H](C)CO)C[C@H]1C	.	.	.	.	.	-9	.
CCN1CCN(c2cc(C)c3cc(NC(=S)NCc4cccs4)ccc3n2)CC1	30*	-2	37	7	50*	-16	i
CC(C)CC1NC(=S)N(C2CCCCC2)C1=O (stereo not drawn)	.	.	1	.	.	12	.
Cc1noc(C)c1S(=O)(=O)N(C)C[C@H]1Oc2ccc(NC(=O)c3ccncc3)cc2C(=O)N([C@H](C)CO)C[C@@H]1C	.	.	.	20	.	.	.
CC=Cc1ccc2n(c1=O)C[C@H]1[C@H](CO)[C@@H](C(=O)NC3CCC3)[C@@H]2N1C(=O)c1cnccn1 (mixture of isomers)	-2	.	.	1	-10	-2	.
O=C(c1cccc(F)c1)N1CCCCN2[C@H](CO)[C@@H](c3ccc(-c4ccc(F)cc4)cc3)[C@H]2C1	2	-3	2	.	38	2	.
COc1ccc(S(=O)(=O)Nc2cccc(N(C)S(C)(=O)=O)c2)cc1Br	.	.	8	26	.	1	.
CCN1CCN(c2cc(C)c3cc(NC(=O)c4cnccn4)ccc3n2)CC1	5	-2	47	.	59*	8	i
Cc1nc(N=C(N)N)nc2ccccc12	4	1	.	29	61*	-2	i
CN(C)CC/C=C1\c2ccccc2Sc2cc(F)c(Cl)cc21	28*	.	.	-2	63*	.	i
COc1ccc(OC)c(/C=N/NC(=O)c2cc[n+](CC(=O)c3ccccc3)cc2)c1	7	37*	9	16	57*	-3	i
CNC[C@H]1Oc2c(NC(C)=O)cccc2C(=O)N(C)C[C@H]1C	.	.	.	4	.	.	.
N#C[C@@H]1[C@@H](c2ccc(C#CC3CCCC3)cc2)[C@H](CO)N1C(=O)Cc1ccccn1	6	-1	.	5	-100	1	.
SMILES	AF4-AF9 inh	ERAP1 inh	RAD54 inh	GSIS activator	RAD52 inh	PGC1a acetyl inh	DNA binder FP
CCc1ccc2nc(N=C(N)N)nc(C)c2c1	2	0	.	-3	51*	.	i
COC(=O)[C@@H]1[C@@H](CO)[C@@H]2Cn3c(ccc(-c4ccccc4OC)c3=O)[C@@H]2N1C(=O)c1cccnc1	-2	0	-7	0	-2	.	.
CSc1ccc2c(c1)N(CCC1CCCCN1C)c1ccccc1S2 (stereo not drawn)	39*	19	16	.	51*	-6	i
CO[C@@H]1CN(C)C(=O)c2cc(NC(C)=O)ccc2OC[C@@H](C)N(Cc2cccc(F)c2)C[C@@H]1C	.	.	.	-3	.	-1	.
Cn1c(C(=O)NCCN2CCOCC2)cc2c(=O)n(C)c3ccccc3c21	0	-3	34	-5	3	.	.
Cc1ccc(-c2csc(=Nc3cccnc3)n2CCCN2CCCC2=O)cc1C	.	.	.	-27	.	.	.
C[C@@H]1CN([C@@H](C)CO)C(=O)c2cc(NS(=O)(=O)c3ccccc3)ccc2O[C@@H](C)CCCCO[C@H]1CN(C)C(=O)Nc1cccc2ccccc12	-2	3	-12	2	-6	-33	.
COc1cc2nc(Nc3cccc(F)c3)nc(N)c2cc1OC	17	-7	36	-13	61*	-11	i
CCN(CC)CCOC(=O)c1ccc(NC(=O)/C=C/c2cccs2)cc1	9	2	.	-8	58*	.	i
CCN1CCN(c2cc(C)c3cc(NC(=S)NCCCOC)ccc3n2)CC1	-2	1	21	-3	61*	7	i
O=C(Nc1ccc(F)cc1)N1C[C@@H]2N[C@H](C1)C2c1ccc(-c2cccnc2)cc1 (stereo partly drawn)	-2	4	.	-3	-5	4	.
CCOC(=O)C1=Nc2cccc3c(O)ccc1c23	2	-18	.	19	-119	.	.
O=C(C1CCOCC1)N1C[C@H]2[C@@H](c3ccccc31)[C@H](CO)N2C(=O)Cc1ccccc1	-3	2	-20	-4	1	-1	.
Cc1ccc2c(=O)c(CN3CCCCCC3)c(C)[nH]c2c1C	3	1	-17	-11	44	7	i
Cc1ccc2nc(N=C(N)N)nc(C)c2c1	0	2	?	-6	51*	8	i
C[C@H]1CN(C)C(=O)c2cc(N)ccc2O[C@H]1CN(C)C(=O)OC(C)(C)C	.	.	.	-10	.	.	.
Cc1ccc(S(=O)(=O)NC[C@@H]2CC[C@@H]3[C@@H](CN3Cc3cc(F)ccc3F)O2)cc1	-10	0	.	.	-5	.	.
COc1ccc(C2=Nn3c(nnc3-c3ccccc3F)SC2)cc1OC1CCCC1	11	-1	8	55	-9	-4	i
Cc1cc2nc(N=C(N)N)nc(C)c2cc1C	3	-5	?	-3	84*	.	i
